# Results as given in paper PMC7862700, “An all-to-all approach to the identification of sequence-specific readers for epigenetic DNA modifications on cytosine”.
# Key:
# Assay in all cases: DAPPL (digital affinity profiling via proximity ligation, sequencing); 10 mM Tris-HCl pH 7.5, 50 mM NaCl, 1 mM DTT, 4% glycerol, room temperature, 30 min; GST-TFs on glutathione beads, 16-mer random dsDNA library, 0.1% formaldehyde crosslink after washing; high values mean tight binding
# [1] = target: T1, FEV (Homo sapiens, UniProt Q99581 1-238); details: protein: recombinant; tags: N-terminal GST; dsDNA, one strand shown
# T1 sequence: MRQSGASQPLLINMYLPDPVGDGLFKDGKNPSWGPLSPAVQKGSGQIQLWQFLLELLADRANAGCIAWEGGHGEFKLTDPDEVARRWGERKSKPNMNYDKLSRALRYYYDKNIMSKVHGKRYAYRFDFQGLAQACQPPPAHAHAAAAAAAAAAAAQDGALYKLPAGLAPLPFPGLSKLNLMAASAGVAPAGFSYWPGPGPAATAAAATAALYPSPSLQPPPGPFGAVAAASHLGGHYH
# In short: (§1)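 Human transcription factors were made in yeast as GST fusions, captured on glutathione beads and barcoded with DNA. With a tag-only sample included, the pool was incubated with 200 nmole of a random double-stranded 16-mer DNA library in Tris/NaCl/DTT/glycerol buffer at room temperature for 30 min, then crosslinked with 0.1% formaldehyde after washing, ligated by proximity, amplified and sequenced. For binding signal, each hexamer's read frequency for a factor is divided by its frequency for the tag-only sample.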
# [2] = target: ETV5 (Homo sapiens, UniProt P41161 1-510); details: protein: recombinant; tags: N-terminal GST; dsDNA, one strand shown
# Sequence of ETV5 (P41161 whole entry): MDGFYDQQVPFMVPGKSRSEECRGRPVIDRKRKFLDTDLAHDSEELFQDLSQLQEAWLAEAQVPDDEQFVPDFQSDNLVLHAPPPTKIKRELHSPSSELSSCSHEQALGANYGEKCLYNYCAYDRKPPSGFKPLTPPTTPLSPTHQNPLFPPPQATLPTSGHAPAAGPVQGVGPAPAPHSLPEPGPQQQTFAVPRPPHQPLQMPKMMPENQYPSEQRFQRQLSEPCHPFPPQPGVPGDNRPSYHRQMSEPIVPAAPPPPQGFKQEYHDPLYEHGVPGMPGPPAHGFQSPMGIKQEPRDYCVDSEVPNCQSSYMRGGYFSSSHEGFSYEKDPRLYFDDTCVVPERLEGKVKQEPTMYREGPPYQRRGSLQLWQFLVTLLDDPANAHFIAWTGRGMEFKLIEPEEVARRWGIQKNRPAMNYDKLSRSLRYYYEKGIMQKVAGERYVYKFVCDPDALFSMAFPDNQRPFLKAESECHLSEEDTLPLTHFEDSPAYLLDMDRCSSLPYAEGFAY
# In short: as §1
# [3] = target: HSF1 (Homo sapiens, UniProt Q00613 1-529); details: protein: recombinant; tags: N-terminal GST; chain copies: 3; dsDNA, one strand shown
# Sequence of HSF1 (Q00613 whole entry): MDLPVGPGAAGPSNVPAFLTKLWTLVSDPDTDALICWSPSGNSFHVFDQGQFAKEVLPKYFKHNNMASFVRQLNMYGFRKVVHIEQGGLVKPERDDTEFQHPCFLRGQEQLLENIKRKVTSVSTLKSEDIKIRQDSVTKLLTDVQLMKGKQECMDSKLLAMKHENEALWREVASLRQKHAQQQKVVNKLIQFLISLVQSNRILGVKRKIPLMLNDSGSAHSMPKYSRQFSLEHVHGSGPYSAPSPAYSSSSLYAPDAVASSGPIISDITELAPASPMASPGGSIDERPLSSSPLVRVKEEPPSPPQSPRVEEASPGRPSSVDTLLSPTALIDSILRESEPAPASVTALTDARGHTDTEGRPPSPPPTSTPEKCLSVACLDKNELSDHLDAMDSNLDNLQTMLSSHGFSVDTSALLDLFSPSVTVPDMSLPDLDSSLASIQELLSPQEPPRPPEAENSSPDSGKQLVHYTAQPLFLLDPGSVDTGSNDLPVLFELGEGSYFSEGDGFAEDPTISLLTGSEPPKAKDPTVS
# In short: as §1
# [4] = target: T2, SPIC (Homo sapiens, UniProt Q8N5J4 1-248); details: protein: recombinant; tags: N-terminal GST; dsDNA, one strand shown
# T2 sequence: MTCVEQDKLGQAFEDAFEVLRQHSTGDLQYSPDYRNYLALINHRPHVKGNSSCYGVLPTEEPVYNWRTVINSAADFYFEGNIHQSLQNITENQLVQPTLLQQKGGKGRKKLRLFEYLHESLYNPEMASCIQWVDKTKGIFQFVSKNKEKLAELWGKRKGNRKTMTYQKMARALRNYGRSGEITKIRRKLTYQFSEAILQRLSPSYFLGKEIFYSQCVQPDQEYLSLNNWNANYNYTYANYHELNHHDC
# In short: as §1
# [5] = target: ELF4 (Homo sapiens, UniProt Q99607 1-663); details: protein: recombinant; tags: N-terminal GST; dsDNA, one strand shown
# Sequence of ELF4 (Q99607 whole entry): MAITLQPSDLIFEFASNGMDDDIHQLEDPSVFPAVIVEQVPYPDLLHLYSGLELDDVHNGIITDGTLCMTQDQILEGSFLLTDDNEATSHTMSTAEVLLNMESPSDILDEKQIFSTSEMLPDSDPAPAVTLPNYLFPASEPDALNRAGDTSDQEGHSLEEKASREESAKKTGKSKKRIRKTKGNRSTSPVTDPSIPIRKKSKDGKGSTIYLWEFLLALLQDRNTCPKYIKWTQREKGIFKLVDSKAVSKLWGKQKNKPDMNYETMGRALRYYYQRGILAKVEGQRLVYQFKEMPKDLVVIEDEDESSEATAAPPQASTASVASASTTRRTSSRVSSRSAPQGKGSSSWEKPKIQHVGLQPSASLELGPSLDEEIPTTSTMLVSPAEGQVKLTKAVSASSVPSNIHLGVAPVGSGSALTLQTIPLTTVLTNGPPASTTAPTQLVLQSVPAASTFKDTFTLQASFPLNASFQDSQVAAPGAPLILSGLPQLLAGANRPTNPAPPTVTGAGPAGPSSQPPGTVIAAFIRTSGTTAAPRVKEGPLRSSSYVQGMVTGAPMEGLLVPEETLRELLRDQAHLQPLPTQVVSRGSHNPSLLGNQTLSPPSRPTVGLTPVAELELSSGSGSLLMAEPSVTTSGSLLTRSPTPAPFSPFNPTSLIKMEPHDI
# In short: as §1
# [6] = target: T3, ELK4 (Homo sapiens, UniProt P28324-2 1-405); details: protein: recombinant; tags: N-terminal GST; dsDNA, one strand shown
# T3 sequence: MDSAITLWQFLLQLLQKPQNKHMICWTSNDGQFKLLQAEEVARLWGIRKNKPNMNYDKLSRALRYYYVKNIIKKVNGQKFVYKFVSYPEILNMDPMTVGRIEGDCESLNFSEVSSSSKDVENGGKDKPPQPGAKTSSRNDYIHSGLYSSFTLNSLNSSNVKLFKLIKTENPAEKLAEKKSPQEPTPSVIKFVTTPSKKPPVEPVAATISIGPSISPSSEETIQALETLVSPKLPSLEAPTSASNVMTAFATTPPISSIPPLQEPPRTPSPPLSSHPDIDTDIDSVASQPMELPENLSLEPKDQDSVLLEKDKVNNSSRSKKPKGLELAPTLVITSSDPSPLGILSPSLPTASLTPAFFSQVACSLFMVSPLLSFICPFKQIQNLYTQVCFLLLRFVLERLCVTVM
# In short: as §1
# [7] = target: T4, ETV2 (Homo sapiens, UniProt O00321 1-342); details: protein: recombinant; tags: N-terminal GST; dsDNA, one strand shown
# T4 sequence: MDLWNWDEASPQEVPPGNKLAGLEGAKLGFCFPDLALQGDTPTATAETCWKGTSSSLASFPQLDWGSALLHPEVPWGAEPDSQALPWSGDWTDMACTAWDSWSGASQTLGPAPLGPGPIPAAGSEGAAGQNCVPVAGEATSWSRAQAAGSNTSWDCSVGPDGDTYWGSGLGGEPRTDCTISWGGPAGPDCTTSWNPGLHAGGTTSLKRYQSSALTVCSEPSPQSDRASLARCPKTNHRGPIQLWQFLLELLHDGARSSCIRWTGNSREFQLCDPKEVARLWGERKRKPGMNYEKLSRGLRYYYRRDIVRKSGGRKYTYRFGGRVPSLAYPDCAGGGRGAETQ
# In short: as §1
# [8] = target: T5, ELF3 (Homo sapiens, UniProt P78545 1-371); details: protein: recombinant; tags: N-terminal GST; dsDNA, one strand shown
# T5 sequence: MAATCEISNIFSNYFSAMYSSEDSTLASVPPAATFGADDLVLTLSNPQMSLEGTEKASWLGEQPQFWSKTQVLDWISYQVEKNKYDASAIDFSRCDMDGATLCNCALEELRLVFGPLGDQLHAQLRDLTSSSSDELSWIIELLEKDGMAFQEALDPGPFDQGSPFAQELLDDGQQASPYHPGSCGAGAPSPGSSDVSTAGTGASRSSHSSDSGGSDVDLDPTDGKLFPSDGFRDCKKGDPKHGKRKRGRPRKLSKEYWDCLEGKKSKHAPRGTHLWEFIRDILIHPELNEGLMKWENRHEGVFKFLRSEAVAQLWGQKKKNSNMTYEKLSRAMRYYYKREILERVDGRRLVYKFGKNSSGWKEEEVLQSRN
# In short: as §1
# [9] = target: CRX (Homo sapiens, UniProt O43186 1-299); details: protein: recombinant; tags: N-terminal GST; dsDNA, one strand shown
# Sequence of CRX (O43186 whole entry): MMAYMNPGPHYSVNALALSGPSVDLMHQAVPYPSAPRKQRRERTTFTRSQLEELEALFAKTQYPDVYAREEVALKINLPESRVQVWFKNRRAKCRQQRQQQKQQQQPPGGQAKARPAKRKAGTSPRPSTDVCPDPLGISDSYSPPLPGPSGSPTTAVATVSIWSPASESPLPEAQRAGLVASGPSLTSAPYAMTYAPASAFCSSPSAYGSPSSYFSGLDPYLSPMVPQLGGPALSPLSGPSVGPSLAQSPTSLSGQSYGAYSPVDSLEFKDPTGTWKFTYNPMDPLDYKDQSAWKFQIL
# In short: as §1
# [10] = target: ETV1 (Homo sapiens, UniProt P50549 1-477); details: protein: recombinant; tags: N-terminal GST; dsDNA, one strand shown
# Sequence of ETV1 (P50549 whole entry): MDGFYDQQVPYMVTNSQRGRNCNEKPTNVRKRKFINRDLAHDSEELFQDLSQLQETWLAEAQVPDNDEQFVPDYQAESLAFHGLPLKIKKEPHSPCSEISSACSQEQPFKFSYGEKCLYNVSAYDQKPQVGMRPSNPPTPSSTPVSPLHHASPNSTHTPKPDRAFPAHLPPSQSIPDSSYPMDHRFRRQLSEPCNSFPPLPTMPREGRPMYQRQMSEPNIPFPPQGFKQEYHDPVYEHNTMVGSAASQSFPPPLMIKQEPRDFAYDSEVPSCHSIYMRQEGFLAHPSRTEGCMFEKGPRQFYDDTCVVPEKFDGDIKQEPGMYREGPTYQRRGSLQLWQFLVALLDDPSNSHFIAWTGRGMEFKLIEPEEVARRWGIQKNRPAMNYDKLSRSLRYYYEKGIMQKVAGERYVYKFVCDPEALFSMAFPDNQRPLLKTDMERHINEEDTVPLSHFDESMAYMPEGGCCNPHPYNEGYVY
# In short: as §1
# [11] = target: T6, ERF (Homo sapiens, UniProt P50548 1-548); details: protein: recombinant; tags: N-terminal GST; dsDNA, one strand shown
# T6 sequence: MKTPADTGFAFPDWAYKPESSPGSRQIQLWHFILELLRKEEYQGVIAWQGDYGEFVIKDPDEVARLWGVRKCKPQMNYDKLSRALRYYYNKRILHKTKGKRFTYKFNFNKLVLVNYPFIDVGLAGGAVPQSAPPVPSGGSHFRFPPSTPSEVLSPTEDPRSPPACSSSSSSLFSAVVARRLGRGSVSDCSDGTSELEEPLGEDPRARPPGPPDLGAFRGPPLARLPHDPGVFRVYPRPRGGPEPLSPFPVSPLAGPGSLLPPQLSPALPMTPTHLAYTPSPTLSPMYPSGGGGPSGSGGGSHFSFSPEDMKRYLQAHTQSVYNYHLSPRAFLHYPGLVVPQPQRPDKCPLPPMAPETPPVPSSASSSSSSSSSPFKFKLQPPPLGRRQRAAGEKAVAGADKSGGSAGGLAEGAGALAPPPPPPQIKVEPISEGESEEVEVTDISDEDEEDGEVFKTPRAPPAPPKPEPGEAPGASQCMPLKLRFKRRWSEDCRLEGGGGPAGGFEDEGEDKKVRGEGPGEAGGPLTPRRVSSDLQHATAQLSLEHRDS
# In short: as §1
# [12] = target: T7, ETV3L (Homo sapiens, UniProt Q6ZN32 1-361); details: protein: recombinant; tags: N-terminal GST; dsDNA, one strand shown
# T7 sequence: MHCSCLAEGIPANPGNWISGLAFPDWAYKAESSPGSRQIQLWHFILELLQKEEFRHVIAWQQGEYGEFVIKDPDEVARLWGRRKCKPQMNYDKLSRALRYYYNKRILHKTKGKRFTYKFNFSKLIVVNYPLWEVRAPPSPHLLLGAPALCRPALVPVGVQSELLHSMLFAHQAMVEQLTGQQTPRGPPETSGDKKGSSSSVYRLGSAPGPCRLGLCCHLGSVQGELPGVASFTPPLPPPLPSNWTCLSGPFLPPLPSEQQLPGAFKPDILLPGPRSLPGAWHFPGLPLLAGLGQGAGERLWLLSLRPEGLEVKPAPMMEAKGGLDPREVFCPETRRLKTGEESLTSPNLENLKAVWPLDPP
# In short: as §1
# [13] = target: T8, ETS2 (Homo sapiens, UniProt P15036 1-469); details: protein: recombinant; tags: N-terminal GST; dsDNA, one strand shown
# T8 sequence: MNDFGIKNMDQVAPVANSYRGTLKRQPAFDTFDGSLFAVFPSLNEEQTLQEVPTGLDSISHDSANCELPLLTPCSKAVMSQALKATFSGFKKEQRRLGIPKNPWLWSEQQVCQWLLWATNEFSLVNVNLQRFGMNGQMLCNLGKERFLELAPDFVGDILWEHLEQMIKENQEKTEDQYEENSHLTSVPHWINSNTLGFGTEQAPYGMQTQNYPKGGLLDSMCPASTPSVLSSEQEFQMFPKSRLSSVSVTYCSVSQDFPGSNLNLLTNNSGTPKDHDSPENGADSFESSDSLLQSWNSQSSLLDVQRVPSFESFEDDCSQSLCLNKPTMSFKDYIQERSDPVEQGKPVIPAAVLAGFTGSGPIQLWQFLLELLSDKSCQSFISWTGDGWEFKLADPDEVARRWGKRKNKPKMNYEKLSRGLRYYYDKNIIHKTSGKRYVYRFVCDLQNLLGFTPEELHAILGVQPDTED
# In short: as §1
# [14] = target: T9, SPDEF (Homo sapiens, UniProt O95238 1-335); details: protein: recombinant; tags: N-terminal GST; dsDNA, one strand shown
# T9 sequence: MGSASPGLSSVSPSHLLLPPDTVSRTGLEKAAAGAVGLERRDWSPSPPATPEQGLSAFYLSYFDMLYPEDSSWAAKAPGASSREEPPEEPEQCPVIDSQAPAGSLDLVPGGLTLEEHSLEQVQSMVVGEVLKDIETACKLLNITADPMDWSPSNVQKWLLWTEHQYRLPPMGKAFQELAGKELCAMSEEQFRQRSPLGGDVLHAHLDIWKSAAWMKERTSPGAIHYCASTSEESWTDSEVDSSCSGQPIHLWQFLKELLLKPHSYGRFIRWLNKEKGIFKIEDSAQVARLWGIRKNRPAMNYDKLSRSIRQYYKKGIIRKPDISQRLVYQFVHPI
# In short: as §1
# [15] = target: T10, ETV7 (Homo sapiens, UniProt Q9Y603 1-341); details: protein: recombinant; tags: N-terminal GST; dsDNA, one strand shown
# T10 sequence: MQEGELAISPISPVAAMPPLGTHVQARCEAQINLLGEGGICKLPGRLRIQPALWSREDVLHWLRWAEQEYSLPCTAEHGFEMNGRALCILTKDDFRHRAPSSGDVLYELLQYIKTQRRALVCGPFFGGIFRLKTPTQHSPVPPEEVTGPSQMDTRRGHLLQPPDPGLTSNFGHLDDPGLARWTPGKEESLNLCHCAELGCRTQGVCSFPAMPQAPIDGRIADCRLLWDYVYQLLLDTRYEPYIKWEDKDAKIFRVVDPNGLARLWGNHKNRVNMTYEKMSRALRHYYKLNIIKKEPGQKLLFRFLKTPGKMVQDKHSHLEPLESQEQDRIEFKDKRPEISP
# In short: as §1
# [16] = target: T11, ELF5 (Homo sapiens, UniProt Q9UKW6-2 1-255); details: protein: recombinant; tags: N-terminal GST; dsDNA, one strand shown
# T11 sequence: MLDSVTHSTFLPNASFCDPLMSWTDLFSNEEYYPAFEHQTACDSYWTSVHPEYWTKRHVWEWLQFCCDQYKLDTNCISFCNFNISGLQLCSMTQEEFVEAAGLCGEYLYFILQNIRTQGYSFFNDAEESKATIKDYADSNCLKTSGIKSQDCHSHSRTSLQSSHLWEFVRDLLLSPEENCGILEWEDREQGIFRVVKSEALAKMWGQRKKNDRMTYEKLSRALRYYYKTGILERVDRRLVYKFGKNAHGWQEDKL
# In short: as §1
# [17] = target: T12, ETV3 (Homo sapiens, UniProt P41162-2 1-143); details: protein: recombinant; tags: N-terminal GST; dsDNA, one strand shown
# T12 sequence: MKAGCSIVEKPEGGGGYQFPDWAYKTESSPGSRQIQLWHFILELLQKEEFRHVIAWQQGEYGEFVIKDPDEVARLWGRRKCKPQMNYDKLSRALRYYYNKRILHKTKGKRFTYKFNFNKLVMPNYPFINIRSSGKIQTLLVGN
# In short: as §1
# [18] = target: ETV6 (Homo sapiens, UniProt P41212 1-452); details: protein: recombinant; tags: N-terminal GST; dsDNA, one strand shown
# Sequence of ETV6 (P41212 whole entry): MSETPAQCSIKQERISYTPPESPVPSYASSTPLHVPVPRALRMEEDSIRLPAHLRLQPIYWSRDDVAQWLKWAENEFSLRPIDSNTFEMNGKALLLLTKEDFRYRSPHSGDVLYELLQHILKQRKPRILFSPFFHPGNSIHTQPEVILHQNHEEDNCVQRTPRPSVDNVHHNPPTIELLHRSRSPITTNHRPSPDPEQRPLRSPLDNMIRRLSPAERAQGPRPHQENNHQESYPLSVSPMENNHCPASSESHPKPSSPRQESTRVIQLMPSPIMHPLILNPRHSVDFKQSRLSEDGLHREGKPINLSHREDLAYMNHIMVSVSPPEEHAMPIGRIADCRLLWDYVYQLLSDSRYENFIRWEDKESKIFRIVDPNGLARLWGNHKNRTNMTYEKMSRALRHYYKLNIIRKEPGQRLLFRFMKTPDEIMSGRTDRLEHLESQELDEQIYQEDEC
# In short: as §1
sequence,measurement,setting,value
TCTCCC,binding signal,[1],"1.7 fold enrichment (6-mer frequency, TF over GST control)"
same,binding signal,[2],"1.64 fold enrichment (6-mer frequency, TF over GST control)"
same,binding signal,[3],"1.65 fold enrichment (6-mer frequency, TF over GST control)"
same,binding signal,[4],"1.51 fold enrichment (6-mer frequency, TF over GST control)"
same,binding signal,[5],"1.78 fold enrichment (6-mer frequency, TF over GST control)"
same,binding signal,[6],"1.63 fold enrichment (6-mer frequency, TF over GST control)"
same,binding signal,[7],"1.54 fold enrichment (6-mer frequency, TF over GST control)"
same,binding signal,[8],"1.78 fold enrichment (6-mer frequency, TF over GST control)"
same,binding signal,[9],"1.7 fold enrichment (6-mer frequency, TF over GST control)"
same,binding signal,[10],"1.78 fold enrichment (6-mer frequency, TF over GST control)"
same,binding signal,[11],"1.89 fold enrichment (6-mer frequency, TF over GST control)"
same,binding signal,[12],"1.61 fold enrichment (6-mer frequency, TF over GST control)"
same,binding signal,[13],"1.6 fold enrichment (6-mer frequency, TF over GST control)"
same,binding signal,[14],"1.6 fold enrichment (6-mer frequency, TF over GST control)"
same,binding signal,[15],"1.57 fold enrichment (6-mer frequency, TF over GST control)"
same,binding signal,[16],"1.7 fold enrichment (6-mer frequency, TF over GST control)"
same,binding signal,[17],"1.71 fold enrichment (6-mer frequency, TF over GST control)"
same,binding signal,[18],"1.76 fold enrichment (6-mer frequency, TF over GST control)"
